This is an account of results in article PMC8384837, “Expanding the binding specificity for RNA recognition by a PUF domain”.

What all share (experiment): yeast three-hybrid, YBZ-1, SC-Leu-His + 0.5 mM 3-AT, 4 days
Holding throughout (details): tags: N-Gal4 AD-HA kept; label: inside an RPR1-promoter hybrid RNA with tandem MS2 sites; ssRNA

For test [1], the target named is PUM1 PUF domain R7-ERR (Homo sapiens, UniProt Q14671 828-1176, S1079E;N1080R;E1083R). In a few lines: (§1)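 The interaction score is the logarithmic change in variant frequency from input to selection. It uses log2, with a pseudocount of 1 for absent variants, and frequencies came from PCR-amplified, Illumina-sequenced repeat regions. The libraries were Pumilio-1 PUF domains randomized at the three base-contacting residues per repeat, co-expressed with matching RNA elements in strain YBZ-1 (LexA–MS2 coat fusion, HIS3 reporter). Plating lasted four days on SC-Leu (input) or SC-Leu-His + 0.5 mM 3-AT (selection).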

Test [2] concerns the target PUM1 PUF domain R5-NVR (Homo sapiens, UniProt Q14671 828-1176, C1007N;R1008V;Q1011R). In short, it runs like this: as §1
The target in test [3] is PUM1 PUF domain R5-PRK (Homo sapiens, UniProt Q14671 828-1176, C1007P;Q1011K). In a few lines:
as §1

Test [4] deals with PUM1 PUF domain R4-SPQ (Homo sapiens, UniProt Q14671 828-1176, N971S;H972P). In a few lines: as §1
The target in test [5] is T1, PUM1 PUF domain R6-VFL (Homo sapiens, UniProt Q14671 828-1176, N1043V;Y1044F;Q1047L).
T1 sequence: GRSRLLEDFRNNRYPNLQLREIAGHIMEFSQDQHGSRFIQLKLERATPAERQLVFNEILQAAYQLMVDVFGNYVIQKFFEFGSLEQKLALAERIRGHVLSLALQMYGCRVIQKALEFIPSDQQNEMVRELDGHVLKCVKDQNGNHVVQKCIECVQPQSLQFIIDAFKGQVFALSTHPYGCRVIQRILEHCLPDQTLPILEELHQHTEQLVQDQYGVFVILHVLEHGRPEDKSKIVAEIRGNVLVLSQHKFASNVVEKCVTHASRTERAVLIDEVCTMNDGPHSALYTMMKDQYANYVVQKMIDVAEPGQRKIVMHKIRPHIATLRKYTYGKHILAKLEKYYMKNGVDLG
In short, it runs like this: as §1

Test [6] addresses PUM1 PUF domain R5-PHQ (Homo sapiens, UniProt Q14671 828-1176, C1007P;R1008H). In short, it runs like this: as §1
The target in test [7] is PUM1 PUF domain R3-LYR (Homo sapiens, UniProt Q14671 828-1176, C935L;R936Y;Q939R). In a few lines:
as §1

Test [8] deals with PUM1 PUF domain R8-KRV (Homo sapiens, UniProt Q14671 828-1176, N1122K;Y1123R;Q1126V). In short, it runs like this: as §1
The target of test [9] is PUM1 PUF domain R8-RFK (Homo sapiens, UniProt Q14671 828-1176, N1122R;Y1123F;Q1126K). In short, it runs like this: as §1
In test [10] the target is PUM1 PUF domain R8-RYC (Homo sapiens, UniProt Q14671 828-1176, N1122R;Q1126C). In short, it runs like this:
as §1

Test [11] deals with PUM1 PUF domain R8-LYI (Homo sapiens, UniProt Q14671 828-1176, N1122L;Q1126I). In short, it runs like this:
as §1

Test [12] concerns the target PUM1 PUF domain R3-VWD (Homo sapiens, UniProt Q14671 828-1176, C935V;R936W;Q939D). In short, it runs like this:
as §1

Test [13] addresses PUM1 PUF domain R2-AWS (Homo sapiens, UniProt Q14671 828-1176, N899A;Y900W;Q903S). In a few lines:
as §1

Test [14] has as its target PUM1 PUF domain R1-GWK (Homo sapiens, UniProt Q14671 828-1176, S863G;R864W;Q867K). In short, it runs like this:
as §1

Test [15] has as its target PUM1 PUF domain R1-WKR (Homo sapiens, UniProt Q14671 828-1176, S863W;R864K;Q867R). In a few lines:
as §1

Test [16] has as its target PUM1 PUF domain R4-NCG (Homo sapiens, UniProt Q14671 828-1176, H972C;Q975G). In short, it runs like this:
as §1

Test [17] deals with PUM1 PUF domain R1-KKD (Homo sapiens, UniProt Q14671 828-1176, S863K;R864K;Q867D). In short, it runs like this: as §1
Test [18] has as its target PUM1 PUF domain R7-DYV (Homo sapiens, UniProt Q14671 828-1176, S1079D;N1080Y;E1083V). In a few lines:
as §1

The target in test [19] is PUM1 PUF domain R8-IYW (Homo sapiens, UniProt Q14671 828-1176, N1122I;Q1126W). In a few lines:
as §1

For test [20], the target named is PUM1 PUF domain R5-KMV (Homo sapiens, UniProt Q14671 828-1176, C1007K;R1008M;Q1011V). In a few lines:
as §1

PUM1 PUF domain R5-PRK, sequence (Q14671 828-1176 C1007P/Q1011K): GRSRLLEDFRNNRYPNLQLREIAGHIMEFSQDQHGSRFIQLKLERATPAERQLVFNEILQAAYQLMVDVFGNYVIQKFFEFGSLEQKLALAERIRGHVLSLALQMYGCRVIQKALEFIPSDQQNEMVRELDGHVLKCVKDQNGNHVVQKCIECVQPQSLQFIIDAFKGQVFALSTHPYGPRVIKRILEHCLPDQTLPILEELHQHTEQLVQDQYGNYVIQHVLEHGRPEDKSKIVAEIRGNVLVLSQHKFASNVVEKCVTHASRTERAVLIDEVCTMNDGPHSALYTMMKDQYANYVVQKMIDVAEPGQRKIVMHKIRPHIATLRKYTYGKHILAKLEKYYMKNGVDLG

As for “GGCUAGAACUAGUGGAUCCCCCGGCGCCCGGCGGCUCGAGCCCGGGUAAGUCUAAAUAGUCUGCAUGCCGCCGGGCGCCAUGCCUGCAGGUCGACUCUAGAAAACAUG”, in [1], the binding signal was 1.25 log2 enrichment (interaction score).

For the sequence “GGCUAGAACUAGUGGAUCCCCCGGCGCCCGGCGGCUCGAGCCCGGGUAAGUGUUAAUAGUCUGCAUGCCGCCGGGCGCCAUGCCUGCAGGUCGACUCUAGAAAACAUG”, the binding signal in test [2] is 4.09 log2 enrichment (interaction score); in test [3], 4.06 log2 enrichment (interaction score).

Turning to “GGCUAGAACUAGUGGAUCCCCCGGCGCCCGGCGGCUCGAGCCCGGGUAAGUGUAAAUAGUCUGCAUGCCGCCGGGCGCCAUGCCUGCAGGUCGACUCUAGAAAACAUG”, the binding signal in test [4] was 3.02 log2 enrichment (interaction score); in [5] it was 1.07 log2 enrichment (interaction score); in [6] it was 3.63 log2 enrichment (interaction score); in test [7] it was 4.29 log2 enrichment (interaction score); in [8], 2.09 log2 enrichment (interaction score); in test [9], 6.27 log2 enrichment (interaction score). The binding signal in test [10] is 5.15 log2 enrichment (interaction score); in [11], 1.1 log2 enrichment (interaction score); in test [3], 2.27 log2 enrichment (interaction score); in test [12], 5.84 log2 enrichment (interaction score).

For the sequence “GGCUAGAACUAGUGGAUCCCCCGGCGCCCGGCGGCUCGAGCCCGGGUAAGUGUAAAAAGUCUGCAUGCCGCCGGGCGCCAUGCCUGCAGGUCGACUCUAGAAAACAUG”, the binding signal in test [13] is 4.37 log2 enrichment (interaction score).

Consider “GGCUAGAACUAGUGGAUCCCCCGGCGCCCGGCGGCUCGAGCCCGGGUAAGUGUAAAUCGUCUGCAUGCCGCCGGGCGCCAUGCCUGCAGGUCGACUCUAGAAAACAUG”, for which the binding signal in [14] was 3.6 log2 enrichment (interaction score); in test [15], 1.59 log2 enrichment (interaction score).

Take “GGCUAGAACUAGUGGAUCCCCCGGCGCCCGGCGGCUCGAGCCCGGGUAAGUGUGAAUAGUCUGCAUGCCGCCGGGCGCCAUGCCUGCAGGUCGACUCUAGAAAACAUG”: the binding signal in test [3] was 3.87 log2 enrichment (interaction score).

Regarding “GGCUAGAACUAGUGGAUCCCCCGGCGCCCGGCGGCUCGAGCCCGGGUAAGUGUAUAUAGUCUGCAUGCCGCCGGGCGCCAUGCCUGCAGGUCGACUCUAGAAAACAUG”, in test [16], the binding signal was 3.59 log2 enrichment (interaction score).

As for “GGCUAGAACUAGUGGAUCCCCCGGCGCCCGGCGGCUCGAGCCCGGGUAAGUGUAAGUAGUCUGCAUGCCGCCGGGCGCCAUGCCUGCAGGUCGACUCUAGAAAACAUG”, the binding signal in [7] is 5.31 log2 enrichment (interaction score); in [12], 1.13 log2 enrichment (interaction score).

On to “GGCUAGAACUAGUGGAUCCCCCGGCGCCCGGCGGCUCGAGCCCGGGUAAGUGUAAAUUGUCUGCAUGCCGCCGGGCGCCAUGCCUGCAGGUCGACUCUAGAAAACAUG”, for which the binding signal in test [17] is 3.36 log2 enrichment (interaction score); in test [14], 3.01 log2 enrichment (interaction score); in test [15], 3.54 log2 enrichment (interaction score).

“GGCUAGAACUAGUGGAUCCCCCGGCGCCCGGCGGCUCGAGCCCGGGUAAGUGUAAUUAGUCUGCAUGCCGCCGGGCGCCAUGCCUGCAGGUCGACUCUAGAAAACAUG”: the binding signal in [7] is 4.25 log2 enrichment (interaction score).

Regarding “GGCUAGAACUAGUGGAUCCCCCGGCGCCCGGCGGCUCGAGCCCGGGUAAGUUUAAAUAGUCUGCAUGCCGCCGGGCGCCAUGCCUGCAGGUCGACUCUAGAAAACAUG”, the binding signal in test [1] was 3.08 log2 enrichment (interaction score); in test [18], 6 log2 enrichment (interaction score).

For the sequence “GGCUAGAACUAGUGGAUCCCCCGGCGCCCGGCGGCUCGAGCCCGGGUAAGCGUAAAUAGUCUGCAUGCCGCCGGGCGCCAUGCCUGCAGGUCGACUCUAGAAAACAUG”, the binding signal was 2.87 log2 enrichment (interaction score) in test [19], 3.19 log2 enrichment (interaction score) in test [8], 5.8 log2 enrichment (interaction score) in test [10] and 2.78 log2 enrichment (interaction score) in [11].

On to “GGCUAGAACUAGUGGAUCCCCCGGCGCCCGGCGGCUCGAGCCCGGGUAAGUGUCAAUAGUCUGCAUGCCGCCGGGCGCCAUGCCUGCAGGUCGACUCUAGAAAACAUG”, for which the results for the binding signal in test [2], in [20] and in test [3] were 2.77 log2 enrichment (interaction score), 3.71 log2 enrichment (interaction score) and 2.13 log2 enrichment (interaction score), respectively.

As to “GGCUAGAACUAGUGGAUCCCCCGGCGCCCGGCGGCUCGAGCCCGGGUAAGUGAAAAUAGUCUGCAUGCCGCCGGGCGCCAUGCCUGCAGGUCGACUCUAGAAAACAUG”, the binding signal in [5] is 7.04 log2 enrichment (interaction score).
